This passage reports habituation results from the supplement of paper PMC9950053.

Counter-ions that a name gives are not always drawn.

In this test the test system is Danio rerio larvae (5 dpf). The experiment in a line: habituation (activity change first vs second 5 min of 1-s interval sound, period 17) minus DMSO control (percentage points); higher = larger habituation measure than DMSO larvae. The conditions noted are these: 10 µM; exposure time: 3 h pre-incubation + 3 h imaging. The method, then: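 Wild-type 5 dpf zebrafish larvae (n=48 per drug, 96-well plates, 28.5 °C) were exposed to Tocris FDA-approved library compounds at 10 µM (0.1% DMSO) for 3 h before and 3 h during imaging. Images were taken every 6 s during visual and acoustic stimuli, and larvae were tracked with Z-LaP Tracker. Each measure is the treated-group mean minus the DMSO control mean (n=844), in percentage points. This mapping covers compounds with 5-character plate codes.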
With `COc1ccc(C(CN(C)C)C2(O)CCCCC2)cc1` (stereo unspecified) [Venlafaxine hydrochloride], the habituation was -5.52.
